# Experimental data published in the supplement of paper PMC5499739.
# In all, about 16,000 sequences were measured (“Z-score”: median about -0.37, highest 2% from about 3.1 on). For the sample, the highest values were picked, then their nearest neighbours and some sequences at random.
# Test system: RBM10 RRM1-ZnF-RRM2 (GST-tagged construct)
# Assay: RNAcompete 7-mer binding Z-score; higher = stronger binding preference
# Outline: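 Each heptamer motif was given a one-sided Z-score for enrichment across the probes that contained it. GST-tagged RBM10 constructs (20 pmol) were combined with 1.5 nmol of a designed pool of 241 399 RNAs of up to 41 nt, transcribed from microarray-derived DNA templates. Binding took place in 1 ml Hepes pH 7.8 buffer containing KCl, NaCl, glycerol, DTT, BSA and glutathione Sepharose beads for 30 min at 4°C. After four 2-min washes at 4°C, bound RNA was identified by microarray hybridisation.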
row,Sequence,RNAcompete 7-mer binding Z-score
1,GUGGGUG,3.76
2,AGAAAAU,0.0859
3,GUUAACU,-0.398
4,GUGGCGG,3.22
5,CGAGGGU,3.55
6,GCAUCGA,-0.22
7,UGUCAGA,-0.402
8,GGAGGGU,3.8
9,GUGAGGG,4
10,AACCUAA,-0.734
11,CGUGCGA,-0.209
12,AUAAGAA,0.177
13,CUGAAGG,0.902
14,GGGUGCG,2.85
15,GAAGGAG,4.52
16,UUCGUCG,-0.3
17,CAAGUGA,0.228
18,GUAGGGA,4.26
19,UGCGCAG,0.0677
20,GACUUCA,-0.672
21,GUGGGGC,3.47
22,CGGGGGA,2.53
23,AAGGGAA,4.17
24,UAAGGGA,3.09
25,UGGGCGG,3.38

row,Sequence,RNAcompete 7-mer binding Z-score
1,AAGGGCC,1.53
2,GAGUGGU,2.52
3,AGAAUGU,0.184
4,GGGAUGC,2.65
5,AUAUACC,-0.628
6,GAUCGUU,-0.464
7,AAAGCAA,0.563
8,AGAUGGA,2.92
9,GGAGGGA,3.6
10,GGACAGA,1.44
11,UCUCCCA,-0.697
12,AGGAAGA,1.64
13,UCAUGGG,1.19
14,GGGGAAG,3.91
15,GGAUGGU,3.73
16,GAAGGGA,4.75
17,CAAAUAG,-0.144
18,GGUGGUC,2.11
19,CAAGGUG,2.13
20,AUGGAGU,2.24
21,UUCCGUC,-0.726
22,CGAGGAU,1.1
23,GAUAUGG,3.32
24,GUGGAAG,3.47
25,GCGGUAU,0.574

row,Sequence,RNAcompete 7-mer binding Z-score
1,CUCCUAU,-0.956
2,CCGGGGA,1.12
3,GAAUGGC,1.68
4,AAUAGAG,0.742
5,AGUGGGA,4.3
6,GCCACUU,-0.992
7,GGUGGGA,3.75
8,GGGCAGA,2.25
9,UAGGGGC,2.34
10,GAAGGGC,3.32
11,GUGGGUU,2.54
12,GAUAGGA,3.17
13,AUCGCAA,-0.388
14,GCUUGUG,-0.479
15,UGGUAGG,3.16
16,GGAGUCA,1.05
17,AAGUCUU,-0.697
18,GGACGGC,1.05
19,GGACAGU,1.01
20,CAAGGAA,1.77
21,AGUGGAU,2.33
22,GUAUGGG,4.06
23,GAUACUG,-0.118
24,ACGGGAU,1.88
25,CCGCUAG,-0.588

row,Sequence,RNAcompete 7-mer binding Z-score
1,AAGGUGG,4.32
2,AAGGGGC,3.1
3,AGGUAAA,2.1
4,CUAGGAG,0.534
5,CAGGGUU,2.05
6,CGGUUGA,0.876
7,GCACGGU,0.519
8,AAUGGGA,4.69
9,CGAACGG,1.41
10,GGGUGGU,4.19
11,AUAGGAG,2.27
12,UGGAGGU,3.02
13,UUCCAGC,-0.715
14,AUUCGGA,0.243
15,GGCUCAA,-0.122
16,GUUGCCU,-0.613
17,AGGGUUA,3.86
18,CAGGGAU,2.41
19,UUAGGGA,2.36
20,CAUUCUC,-0.857
21,GAACCUG,-0.683
22,GCAGGAU,1.22
23,UAAAGCC,-0.661
24,GAAAUCU,-0.46
25,GAAUGGA,3.56

row,Sequence,RNAcompete 7-mer binding Z-score
1,GAUCGCG,-0.0925
2,UCAGCUU,-0.905
3,GGUGUGU,1.42
4,GGGAUAA,3.36
5,UAGGGGA,3.81
6,AGCGGGG,3.96
7,GCGGUGA,1.39
8,CGUGGGU,2.43
9,GUUGGGA,3.05
10,CUGGUGG,1.22
11,AUGUAAC,-0.147
12,UGAGGCU,0.315
13,AUGGUGG,3.33
14,GGGGUUC,1.83
15,UGGAACG,1.92
16,GUGAAGG,3.69
17,GGGGUGU,3.53
18,UCGGGUA,1.57
19,UGAGAGG,1.8
20,UUUGAUG,-0.358
21,AAUAUGG,1.27
22,GGGGUGC,2.58
23,UGUAAAG,0.257
24,UUACUGC,-0.799
25,GGGAUGU,2.88

row,Sequence,RNAcompete 7-mer binding Z-score
1,CCACGCA,-0.664
2,GAUGGGA,3.8
3,UGGGGGU,3.25
4,CGUCUUU,-0.613
5,AAUGGAG,3.01
6,GGUUAGG,4.22
7,GAUUGGG,3.64
8,AAGAGGG,3.05
9,GGGGUUG,3.23
10,CCGUCGC,-0.752
11,CGCGAGG,0.833
12,GGCCGUA,0.0786
13,GACGGGA,2.3
14,GGUGAGA,2.68
15,AGUAAGA,0.541
16,AGAGGGC,1.02
17,CAAAGGU,1.62
18,AAGAUAA,-0.0233
19,UUCCAGA,-0.519
20,UAGAGGU,1.68
21,AGGAUAG,2.21
22,GAGGGGG,2.83
23,ACGGGUU,2.32
24,CCAAGGG,1.05
25,CUGGGAG,1.4

row,Sequence,RNAcompete 7-mer binding Z-score
1,UUACAUU,-0.686
2,GCGCGGC,0.811
3,AGGGGAA,3.56
4,GGGGGAA,2.61
5,AUGGCGU,0.705
6,ACCGUAG,-0.147
7,AGAGGUG,2.05
8,AGGGACU,1.09
9,GAACAGG,3.18
10,CUAACCC,-0.766
11,UUAAGGA,0.982
12,GCAGGGC,1.51
13,UGGAUAA,1.07
14,UGGCACA,0.497
15,UAAUGGA,1.64
16,CGGAUGG,1.87
17,UGGGGCA,3.52
18,GUCGUCU,-0.417
19,GGGUAAC,2.47
20,AAGUGGA,3.2
21,GUGUUCA,-0.442
22,GUGGUAG,2.26
23,UAGGCGG,1.79
24,AAUUGGG,2.6
25,UUGGUGG,2.09

row,Sequence,RNAcompete 7-mer binding Z-score
1,AGGGUAA,4.77
2,AGAAGGA,4.29
3,GGGUUGG,4.05
4,AGAACAU,-0.398
5,CGGAAUA,0.65
6,ACGGUAC,0.472
7,AGGGUAU,3.41
8,UUUGGAU,-0.125
9,UUUAGGG,1.51
10,AAAGGUC,1.46
11,ACGGGAA,2.76
12,AGGGGGA,2.14
13,CAGUCUU,-0.857
14,CUGCCAG,-0.606
15,UUGGGUA,1.95
16,AGCGGGU,3.01
17,UGGGUGA,3.5
18,AUGGGAG,3.64
19,AAGUGUC,-0.322
20,CCUUGUC,-0.89
21,CAGAAGG,2.37
22,AUGGGGC,2.6
23,UGAUUGA,0.00216
24,AGAUGCU,-0.777
25,AUCUACU,-0.806

row,Sequence,RNAcompete 7-mer binding Z-score
1,UAUGGAA,1.22
2,CGGAAUG,1.33
3,GGUAGGA,3.37
4,CUGGGAA,1.36
5,UUGAGGC,0.341
6,AGGGUUC,0.996
7,CCGCUAC,-0.868
8,AUAGACA,0.0532
9,AUGGGUG,3.74
10,AGGGGGG,2.05
11,GGUGCGA,1.58
12,UGUACUU,-0.715
13,GUUAUCU,-0.395
14,GGGAAUG,3.43
15,CGAAGUU,-0.235
16,UAGGGCU,1.3
17,GGGAAAG,4.49
18,AGAUAAG,0.989
19,AUGGAGA,2.59
20,AGGGUUU,2.4
21,AGAAGGC,1.17
22,CUUGGGG,1.13
23,UACUCGC,-0.548
24,UAAGGUA,1.39
25,AAAGCCU,-0.734

row,Sequence,RNAcompete 7-mer binding Z-score
1,AAGGGAU,3.44
2,GGGGAGU,2.86
3,UGGUAAG,1.73
4,AAAGGGC,2.89
5,CUGGGGA,1.32
6,UGAAUGG,2.22
7,CGCGGGA,1.16
8,GUUAGGC,1.25
9,CCGAACU,-0.839
10,CUAUCGA,-0.781
11,GGGAGGG,4.06
12,CGCUGGA,-0.027
13,CAUAAGG,0.548
14,UAUCACG,-0.435
15,UGGUAGC,1.01
16,GAGCGAG,3.3
17,CGGCGGG,1.97
18,AUGGGAA,4.29
19,UGCUGCG,-0.34
20,CGGAUCA,0.578
21,GAGGGUU,2.88
22,CGCAAAC,-0.588
23,AAGGAGA,3.18
24,GUGGAAU,2.34
25,AGUGGUG,2.24

row,Sequence,RNAcompete 7-mer binding Z-score
1,CGUAAAG,-0.0743
2,GACUGUG,-0.198
3,AUGAGGU,1.83
4,UAGUCCA,-0.683
5,GGGGGGU,3.13
6,UCCUUAA,-0.715
7,AGGGGGC,1.4
8,CGCAACU,-0.825
9,GGGGGUC,2.06
10,GGCGAGC,1.87
11,UGCGUGA,0.381
12,ACUGCCC,-0.439
13,CUUUACG,-0.81
14,GAGAGGG,2.75
15,GGAUUGC,0.88
16,AUGGGCA,2.7
17,AGCAACG,0.359
18,UCGGAGU,0.257
19,UAUGGAG,1.68
20,CUAGGGA,1.6
21,CUAGGGU,2
22,GGAAUGG,4.19
23,UGGUUGA,1.31
24,ACAUAUC,-0.526
25,GGGGUAA,3.5

row,Sequence,RNAcompete 7-mer binding Z-score
1,UCAAUGG,1.28
2,UCCAUUU,-0.872
3,GUCAGGG,1.81
4,GGAUCAA,1.19
5,UCUGUCC,-0.81
6,GCGGGGG,3.51
7,GUGGUGC,1.68
8,AAAUGGG,4.04
9,UAUGGGG,3.19
10,AUCAGCA,-0.395
11,CAAAGAU,-0.282
12,GGGAUAG,3.83
13,AAGGUUU,2.37
14,GAACGGU,1.56
15,CUGGGAU,0.964
16,CUCGGGA,0.228
17,AUAGAGA,0.501
18,CUGUGGG,1.63
19,CACGGGA,1.66
20,CUCUUCC,-0.879
21,AGGGAUG,4.22
22,ACAGUUC,-0.672
23,UCUUUUG,-0.632
24,CCUAUAU,-0.799
25,UGGGGAC,2.28

row,Sequence,RNAcompete 7-mer binding Z-score
1,GUGGUAU,1.08
2,AGGAUGG,3.4
3,GGGUAUC,2.16
4,AUUAAUA,-0.544
5,GGGGUAG,4.58
6,CGGGUUG,2.32
7,UGUGGUG,1.57
8,GGUGUCG,1.21
9,UUAGUAA,-0.355
10,CGGAGCG,1.45
11,GUGGCCA,0.403
12,GUGUAAG,1.28
13,CGGGGUC,1.9
14,UCUCGGA,-0.329
15,GAAGGCG,2.66
16,CUGGCGG,0.541
17,AUAAGCU,-0.391
18,GAGUAGG,3.6
19,GGGUGGG,4.11
20,CGGGGUG,3.36
21,UCGGAUG,0.512
22,UGGGUAU,2.2
23,AGGCCUG,-0.632
24,CUCCGAC,-0.664
25,CGAUCUG,-0.795

row,Sequence,RNAcompete 7-mer binding Z-score
1,AUUCCCC,-0.613
2,ACAAGGG,3.52
3,AUGGGUC,2.15
4,GAUAUAG,0.734
5,ACGGGGC,2.37
6,GGUUGGC,2.03
7,GGAUGGA,3.36
8,UUCCACA,-0.508
9,GGGGAAA,3.02
10,UGUGGAG,2.47
11,AAAGGAC,2.6
12,AUGCUAU,-0.65
13,GCUGGGG,2.46
14,GAGGAAG,3.52
15,UUCCCUG,-0.737
16,CUGGAGG,1.11
17,AGGCCUC,-0.828
18,UCAGUCA,-0.493
19,AUGAGGC,1.35
20,UGGGGGA,3.33
21,GUAGGAG,3.78
22,GUACCCC,-0.242
23,GUAGUGA,1.1
24,CAUCCCA,-0.486
25,CAGGGAA,3.07

row,Sequence,RNAcompete 7-mer binding Z-score
1,UAAGGGC,1.51
2,CCAGCUA,-0.719
3,UACGGGU,2.02
4,GACUCCA,-0.704
5,AAGGGUU,3.94
6,AAGGAGG,4.62
7,GAAGGUU,2.96
8,GAUGGGU,3.01
9,UCAACCC,-0.752
10,CUAGUGC,-0.486
11,CAUAGGA,0.756
12,UUCCUGA,-0.763
13,AUAUUAG,0.0313
14,AAGGACA,3.12
15,UGAUUAA,-0.118
16,GGCGGGA,3.23
17,UGUAGAG,0.978
18,CGGUGGU,1.62
19,CGGUGGG,3.18
